PubChem BioAssay
Active and inactive are the calls of the source.

What was measured:
[1] = small molecules captured by biotinylated probe aFSTL3 – biochemical, small-molecule microarray, fluorescence 635/667, stem cell growth factor project, primary screen (AID 1064); conditions: higher = more signal;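 also: measures binding of the biotinylated anti-FSTL3 antibody to printed compounds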
[2] = binders from COS7 lysate, DM2A8 probe, primary screen, torsin A project, cell lysate, small-molecule microarray, fluorescence 635/667 (AID 1065); conditions: higher = more signal, COS7 lysate expressing mutant human TOR1A
[3] = small molecules captured by biotinylated probe aFGF2 – biochemical, small-molecule microarray, fluorescence 635/667, stem cell growth factor project, primary screen (AID 1067); conditions: higher = more signal;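 also: measures binding of biotinylated aFGF2 protein to printed compounds on slides; z-score merges feature fluorescence and signal-to-noise across triplicate slides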
[4] = small molecules captured by biotinylated probe aFGF10 – biochemical, small-molecule microarray, fluorescence 635/667, stem cell growth factor project, primary screen (AID 1071); conditions: higher = more signal;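 also: score merges 667 nm spot intensity and signal to noise from triplicate slides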
[5] = target: Neurogenic locus notch homolog protein 2 (Homo sapiens) (UniProt Q04721); assay: small molecules binding Notch2 protein – biochemical, small-molecule microarray, 635 nm fluorescence, stem cell growth factors, primary screen (AID 1073); conditions: higher = more signal
Neurogenic locus notch homolog protein 2 (Homo sapiens), sequence (Q04721 whole entry, looked up, canonical isoform): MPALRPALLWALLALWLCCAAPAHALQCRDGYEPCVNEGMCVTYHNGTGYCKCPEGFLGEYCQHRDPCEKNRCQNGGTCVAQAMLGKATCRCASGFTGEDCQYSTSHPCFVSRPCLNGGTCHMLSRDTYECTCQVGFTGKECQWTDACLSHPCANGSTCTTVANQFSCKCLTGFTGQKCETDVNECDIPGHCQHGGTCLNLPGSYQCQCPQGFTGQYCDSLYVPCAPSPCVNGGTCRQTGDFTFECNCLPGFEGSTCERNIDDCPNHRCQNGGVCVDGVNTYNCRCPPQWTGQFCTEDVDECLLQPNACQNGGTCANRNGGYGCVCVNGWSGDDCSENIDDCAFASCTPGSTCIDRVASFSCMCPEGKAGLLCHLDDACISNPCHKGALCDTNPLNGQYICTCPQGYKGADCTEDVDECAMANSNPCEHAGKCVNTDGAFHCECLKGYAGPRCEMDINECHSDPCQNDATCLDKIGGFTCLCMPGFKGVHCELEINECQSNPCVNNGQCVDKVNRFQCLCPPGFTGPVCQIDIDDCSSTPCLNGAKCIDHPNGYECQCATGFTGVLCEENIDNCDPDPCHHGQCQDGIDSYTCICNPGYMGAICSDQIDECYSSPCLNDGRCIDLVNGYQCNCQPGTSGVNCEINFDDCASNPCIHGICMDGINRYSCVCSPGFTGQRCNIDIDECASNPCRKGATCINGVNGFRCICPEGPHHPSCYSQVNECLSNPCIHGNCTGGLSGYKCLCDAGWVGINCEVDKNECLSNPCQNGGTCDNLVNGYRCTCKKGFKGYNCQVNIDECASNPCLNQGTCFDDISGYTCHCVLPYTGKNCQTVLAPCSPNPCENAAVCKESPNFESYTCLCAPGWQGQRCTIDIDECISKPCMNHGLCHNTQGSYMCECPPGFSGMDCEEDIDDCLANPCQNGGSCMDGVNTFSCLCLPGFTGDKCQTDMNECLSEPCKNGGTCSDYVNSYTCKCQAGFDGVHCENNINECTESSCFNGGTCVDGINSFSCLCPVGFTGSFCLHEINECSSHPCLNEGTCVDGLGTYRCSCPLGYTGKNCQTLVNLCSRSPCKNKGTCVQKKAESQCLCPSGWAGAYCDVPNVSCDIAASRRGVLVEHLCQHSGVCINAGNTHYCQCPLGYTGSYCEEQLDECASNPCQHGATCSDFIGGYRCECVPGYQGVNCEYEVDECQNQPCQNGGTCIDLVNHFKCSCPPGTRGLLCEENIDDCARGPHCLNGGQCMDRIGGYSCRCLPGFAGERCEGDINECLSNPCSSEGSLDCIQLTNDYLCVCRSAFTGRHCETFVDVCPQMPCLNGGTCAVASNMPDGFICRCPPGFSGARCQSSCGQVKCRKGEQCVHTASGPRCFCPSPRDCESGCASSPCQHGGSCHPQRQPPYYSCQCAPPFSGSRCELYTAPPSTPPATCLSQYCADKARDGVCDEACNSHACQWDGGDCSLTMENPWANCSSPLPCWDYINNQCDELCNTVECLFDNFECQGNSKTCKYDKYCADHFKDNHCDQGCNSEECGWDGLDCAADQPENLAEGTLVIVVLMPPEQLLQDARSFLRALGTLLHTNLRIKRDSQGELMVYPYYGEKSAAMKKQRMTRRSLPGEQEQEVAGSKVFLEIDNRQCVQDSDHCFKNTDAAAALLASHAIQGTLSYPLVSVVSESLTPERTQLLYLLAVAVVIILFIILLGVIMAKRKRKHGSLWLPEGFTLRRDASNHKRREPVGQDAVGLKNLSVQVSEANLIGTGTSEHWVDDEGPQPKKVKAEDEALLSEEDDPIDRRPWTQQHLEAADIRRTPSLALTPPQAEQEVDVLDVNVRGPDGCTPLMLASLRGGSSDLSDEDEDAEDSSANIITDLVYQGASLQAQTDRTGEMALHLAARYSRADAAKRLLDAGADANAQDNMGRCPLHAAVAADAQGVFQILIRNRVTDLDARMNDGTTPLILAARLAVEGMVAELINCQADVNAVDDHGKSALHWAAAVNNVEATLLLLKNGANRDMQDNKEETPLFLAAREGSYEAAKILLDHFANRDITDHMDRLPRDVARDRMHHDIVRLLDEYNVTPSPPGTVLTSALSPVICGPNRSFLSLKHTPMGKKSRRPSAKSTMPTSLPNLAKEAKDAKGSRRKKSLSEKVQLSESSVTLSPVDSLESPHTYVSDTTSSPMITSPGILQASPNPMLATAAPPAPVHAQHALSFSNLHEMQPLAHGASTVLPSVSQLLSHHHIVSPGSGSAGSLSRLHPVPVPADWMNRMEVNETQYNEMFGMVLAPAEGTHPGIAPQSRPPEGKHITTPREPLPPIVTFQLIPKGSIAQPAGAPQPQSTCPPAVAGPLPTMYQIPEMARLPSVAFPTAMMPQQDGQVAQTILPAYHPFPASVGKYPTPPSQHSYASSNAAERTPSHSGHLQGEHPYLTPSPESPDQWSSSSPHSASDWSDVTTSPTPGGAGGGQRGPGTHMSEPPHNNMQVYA

[6] = target: Pro-neuregulin-1, membrane-bound isoform (Homo sapiens) (UniProt Q02297); assay: small molecules binding neuregulin-1 protein – biochemical, small-molecule microarray, fluorescence 635/667, psychiatric disease protein project, primary screen (AID 1075); conditions: NRG1 binding, 635 nm fluorescence, higher = more signal;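 also: score combines 667 nm spot fluorescence with signal to noise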
Pro-neuregulin-1, membrane-bound isoform (Homo sapiens), sequence (Q02297 whole entry, looked up, the tested form may be a part, canonical isoform): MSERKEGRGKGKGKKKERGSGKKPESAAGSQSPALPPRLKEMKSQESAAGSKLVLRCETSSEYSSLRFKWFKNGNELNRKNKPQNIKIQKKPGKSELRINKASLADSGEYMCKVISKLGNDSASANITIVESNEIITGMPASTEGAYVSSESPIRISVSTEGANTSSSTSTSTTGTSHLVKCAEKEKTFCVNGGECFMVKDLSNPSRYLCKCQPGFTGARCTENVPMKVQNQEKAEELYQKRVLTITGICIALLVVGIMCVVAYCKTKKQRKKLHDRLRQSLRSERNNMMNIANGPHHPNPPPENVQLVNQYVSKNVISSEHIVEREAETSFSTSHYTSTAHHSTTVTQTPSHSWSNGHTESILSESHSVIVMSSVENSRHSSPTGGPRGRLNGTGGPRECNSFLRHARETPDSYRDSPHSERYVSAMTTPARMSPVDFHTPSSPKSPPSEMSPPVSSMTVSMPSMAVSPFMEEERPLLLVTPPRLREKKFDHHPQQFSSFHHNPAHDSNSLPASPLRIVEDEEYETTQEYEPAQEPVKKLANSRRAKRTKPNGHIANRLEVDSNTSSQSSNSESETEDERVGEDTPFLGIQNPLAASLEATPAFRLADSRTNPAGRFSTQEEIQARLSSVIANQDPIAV

[7] = system: Neuregulin-1 EGF-like domain; assay: small molecules binding NRG1 EGF domain – biochemical, small-molecule microarray, 635 nm fluorescence, primary screen (AID 1081); conditions: higher = more signal;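 also: binding of the protein to compounds printed on small-molecule microarray slides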
[8] = FRG1 expression reporter modulators in myotubes – cell-based, C2C12 myotubes, firefly/Renilla luciferase, luminescence, FRG1 inhibition for FSHD, primary screen (AID 1084); conditions: FRG1 promoter luciferase, higher = more signal, called active from +8 up or from −8 down
[9] = small molecules captured by biotinylated probe aFST – biochemical, small-molecule microarray, fluorescence 635/667, stem cell growth factor project, primary screen (AID 1086); conditions: higher = more signal;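 also: score merges 667 nm fluorescence with signal-to-noise of each printed compound spot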
[10] = binders of probe aHhip on microarray, primary screen, stem cell growth factor project, biochemical, small-molecule microarray, fluorescence 635/667 (AID 1087); conditions: higher = more signal;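 also: score merges spot fluorescence at 667nm with spot signal to noise ratio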

| SMILES | composite z-score [1] | composite z-score [2] | composite z-score [3] | composite z-score [4] | composite z-score [5] | composite z-score [6] | composite z-score [7] | z-score [8] | composite z-score [9] | composite z-score [10] |
| --- | --- | --- | --- | --- | --- | --- | --- | --- | --- | --- |
| C=CCNC(=O)[C@@H]1[C@H]2C(=O)O[C@H](c3ccccc3)[C@H](c3ccccc3)N2[C@H](c2ccc(O)cc2)[C@@]12C(=O)N(C(=O)OCCOC)c1ccc(C#CCNC(N)=O)cc12 | 0.2 | 0.383 | 0.0793 | 0.714 | 0.211 | 1.22 | 0.955 | -0.989 (inactive) | 1.15 | -0.311 |
| COCCOC(=O)N1C(=O)[C@@]2(c3cc(C#CCCO)ccc31)[C@H](C(=O)N1CCCCCCC1)[C@H]1C(=O)O[C@H](c3ccccc3)[C@H](c3ccccc3)N1[C@@H]2c1ccc(OCCO)cc1 | 3.17 | 0.912 | 0.68 | 0.395 | 1.25 | 1.01 | 1.18 | -1.07 (inactive) | 2.87 | 0.0111 |
| NCCCCCNC(=O)[C@@H]1C[C@@H]2C(=O)N[C@@H](Cc3ccccc3)C(=O)N2[C@@H]1c1ccc(O)cc1 | 0.266 | 0.0499 | 0.0257 | 0.507 | 1.12 | 1.05 | 1.24 | 0.227 (inactive) | 0.918 | -0.175 |
| COc1ccc(CCNC(=O)[C@@H]2c3ccccc3C(=O)N(Cc3ccccc3Cl)[C@H]2c2ccc(CO)cc2)cc1 | 0.199 | 0.0795 | -0.123 | 0.218 | 0.586 | 0.8 | 1.38 | -2.28 (inactive) | 0.19 | -0.214 |
| C=CC[C@@]12N=C(c3ccc(OCCCO)cc3)O[C@@H]1c1ccccc1N(C)C2=O | 0.463 | 0.233 | 0.128 | 0.638 | 0.8 | 1.38 | 1.31 | 1.72 (inactive) | 0.593 | 0.0972 |
| COCCOC(=O)N1C(=O)[C@@]2(c3cc(C#Cc4ccc(OC)cc4)ccc31)[C@H](c1ccccc1OCCO)N1[C@H](c3ccccc3)[C@H](c3ccccc3)OC(=O)[C@H]1[C@@H]2C(=O)NC[C@H](O)c1ccccc1 | -0.532 | 0.579 | -0.0744 | 0.514 | 1.09 | 1.12 | 1.3 | 0.19 (inactive) | 0.499 | -0.0346 |
| C=C(/C(=C/C[C@H](OC(C)=O)c1ccc(CO)o1)c1cc(C(=O)OC)ccc1OC)C(C)C | -0.0849 | -0.442 | -0.0637 | 0.597 | 0.102 | -0.306 | 0.53 | -0.601 (inactive) | 0.031 | 0.119 |
| [N-]=[N+]=NCc1ccccc1C[C@]1(C(=O)N2CCCCC2)N=C(c2ccc(OCCCO)cc2)O[C@H]1c1ccccc1N=[N+]=[N-] | 0.643 | 0.133 | 0.158 | 0.816 | 1.3 | 1.57 | 1.1 | -1.99 (inactive) | 0.637 | -0.233 |
| Cc1ccc(S[C@]2(C(=O)NCCCN(C)C)CC(=O)N(Cc3ccccc3C(F)(F)F)[C@@H]2c2ccc(CO)cc2)cc1 | 0.678 | -0.554 | -0.138 | -0.572 | -1.37 | 0.907 | -1.08 | -1.31 (inactive) | 0.0539 | -0.0994 |
| C[N+](C)(C)CCCCCCNC(=O)[C@@H]1C[C@@H]2C(=O)N[C@@H](Cc3ccccc3)C(=O)N2[C@@H]1c1cccc(OCCO)c1 | -0.0274 | 0.673 | -0.0969 | 0.44 | -0.165 | 1.2 | 1.34 | 1.5 (inactive) | 0.143 | 0.236 |
| CN1C(=O)C2C=CC(C(O)c3ccc([N+](=O)[O-])cc3)N(N3CCCCC3)C2C1=O (stereo not given) | 1.11 | -0.306 | 0.132 | 0.695 | 1.6 | 1.3 | 0.961 | 0.198 (inactive) | 1.36 | -0.365 |
| O=C1C2C=CC(C(O)c3cccc4ccccc34)N(Nc3ccccc3F)C2C(=O)N1c1ccccc1 (stereo not given) | 0.154 | -0.371 | -0.0209 | 0.64 | 1.67 | 1.27 | 1.23 | 0.856 (inactive) | 1.23 | -0.0672 |
| O=C1C[C@@](C(=O)NCCN2CCOCC2)(c2ccc([N+](=O)[O-])cc2)[C@@H](c2ccc(CO)cc2)N1CC12CC3CC(CC(C3)C1)C2 | -0.243 | 0.667 | -0.0692 | 0.573 | 1.51 | 1.58 | 1.39 | -2.76 (inactive) | 0.669 | 0.155 |
| O=C1O[C@@H](c2ccccc2)[C@@H](c2ccccc2)N2[C@@H](c3ccccc3OCCO)[C@]3(C(=O)Nc4ccc(C#CC5=CCCCC5)cc43)[C@@H](C(=O)N3CCCCCCC3)[C@H]12 | 3.71 | 2.23 | 0.978 | 1.14 | 1.65 | 2.07 | 1.07 | -0.27 (inactive) | 3.59 | 3.84 |
| CC1CC/C=C\[C@H]2OC34C=CCN(Cc5ccccc5)C(=O)[C@H]3N(CCCO)C(=O)[C@@H]4C2C(=O)O1 (stereo not given in full) | 0.291 | 0.141 | -0.118 | -0.365 | -0.557 | 0.909 | 1.48 | 0.242 (inactive) | -0.662 | -0.0645 |
| [N-]=[N+]=Nc1ccccc1[C@@H]1OC(c2ccc(OCCCO)cc2)=N[C@]1(Cc1ccccc1)C(=O)N1CCOCC1 | 0.324 | 0.0788 | 0.14 | 0.781 | 1.55 | 1.26 | 1.2 | -1.5 (inactive) | 0.802 | 0.0053 |

| SMILES | composite z-score [1] | composite z-score [2] | composite z-score [3] | composite z-score [4] | composite z-score [5] | composite z-score [6] | composite z-score [7] | z-score [8] | composite z-score [9] | composite z-score [10] |
| --- | --- | --- | --- | --- | --- | --- | --- | --- | --- | --- |
| CC(C)C(O)C1C=CC2C(=O)NC(=O)C2N1Nc1ccc(Cl)cc1Cl (stereo not given) | 0.889 | 0.206 | -0.0675 | -0.0108 | 0.514 | 1.98 | 1.16 | -0.903 (inactive) | 0.464 | -0.0645 |
| C=CCOC(=O)[C@H]1[C@@H]2C(=O)O[C@@H](c3ccccc3)[C@@H](c3ccccc3)N2[C@@H](c2ccc(OCCOC(=O)[C@@H]3C[C@@H]4C(=O)N[C@@H](CC(C)C)C(=O)N4[C@@H]3c3ccc(O)cc3)cc2)[C@]12C(=O)Nc1ccccc12 | -0.254 | 0.479 | 0.0056 | 0.649 | 0.85 | 1.02 | 1.2 | 0.631 (inactive) | 0.0922 | 0.0201 |
| COC(=O)[C@@]1(Cc2ccc(OC)cc2)[C@@H]2C(=CC(=O)[C@H]2CC(=O)C(=O)N2CCCC2)CN1C(=O)c1ccccc1 | 0.156 | -0.601 | -0.0124 | 0.224 | 1.6 | 1.02 | 1.25 | 2.91 (inactive) | 1.1 | 1.41 |
| COC(=O)[C@@]1(Cc2ccc(OC)cc2)[C@H]2c3cc(C(=O)N4CCCC4)n(Cc4ccc(O)c(OC)c4)c3C[C@H]2CN1C(=O)c1ccccc1 | 1.41 | 1.14 | 0.694 | 0.777 | 1.1 | 1.83 | 1.1 | 0.665 (inactive) | 2.28 | 2.44 |
| C[N+](C)(C)CCCCNC(=O)[C@H]1C[C@H]2C(=O)N3CCC[C@H]3C(=O)N2[C@H]1c1cccc(OCCO)c1 | 0.397 | 0.442 | -0.154 | -0.194 | -0.568 | -0.235 | 0.807 | 2.19 (inactive) | 0.412 | 0.0053 |
| Cc1nc2cc(Br)ccc2c(=O)o1 | -0.296 | -0.185 | -0.158 | 0.497 | 1.1 | 0.226 | 0.861 | 0.845 (inactive) | 1.04 | 0.0383 |
| C=CC1(C(=O)OC)CC=C(C(=O)OC)CC1 (stereo not given) | -0.219 | 0.191 | -0.0226 | 1.17 | 1.12 | 1.73 | 1.12 | -0.941 (inactive) | 0.0908 | 0.0623 |
| CC1(C)C2C=C(C(O)C3C=CC4C(=O)NC(=O)C4N3Nc3ccc(Cl)cc3Cl)C[C@@H]1C2 (stereo not given in full) | 1.16 | 0.877 | 0.0474 | 0.519 | 1.59 | 1.5 | 0.867 | -0.505 (inactive) | 1.29 | -0.104 |
| COc1cc2c(cc1O)C(C1CC1)N(Cc1sc3ccccc3c1Cl)CC2 (stereo not given) | 0.0766 | 0.602 | -0.135 | 0.0173 | 0.182 | -0.214 | 1.23 | 0.566 (inactive) | -0.145 | -0.0994 |
| COCCOC(=O)N1C(=O)[C@@]2(c3cc(C#Cc4ccc(OC)cc4)ccc31)[C@H](c1ccc(O)cc1)N1[C@H](c3ccccc3)[C@H](c3ccccc3)OC(=O)[C@H]1[C@@H]2C(=O)N1CCc2cc(OC)c(OC)cc2C1 | 0.0419 | 0.87 | 0.0415 | 0.475 | 0.971 | 0.71 | 0.898 | -0.0112 (inactive) | 0.611 | 0.0873 |
| CC(C)C[C@@H]1NC(=O)[C@@H]2C[C@H](C(=O)NCc3ccc(F)cc3)[C@H](c3cccc(OCCO)c3)N2C1=O | 0.0163 | 0.297 | -0.0861 | 0.362 | -0.575 | -0.0212 | 1.32 | -0.148 (inactive) | -0.405 | -0.236 |
| CC(C)OC(=O)C=C1C[C@@H](c2ccccn2)O[C@@H](c2ccccn2)O1 | -0.431 | -0.121 | -0.158 | 0.0234 | -0.538 | -0.13 | 1.27 | 0.805 (inactive) | -0.171 | -0.112 |
| CCOC(=O)C[C@H]1[C@H](OC(=O)c2ccc(-c3ccccc3)cc2)[C@@H](NC(=O)Cc2ccc(OC)cc2)c2cc(OCCCO)ccc2N1C(=O)c1ccccc1 | -0.0117 | -0.354 | -0.0316 | 0.23 | 0.255 | 0.176 | 0.3 | -0.831 (inactive) | 0.376 | -0.0391 |
| C=C(COC)C(=O)CC[C@@H](OC(C)=O)c1ccc(CO)o1 | -0.263 | 0.0091 | -0.147 | 0.764 | -0.102 | -0.0949 | 0.611 | 0.632 (inactive) | 0.316 | 0.142 |
| Cc1ccc(S[C@]2(C(=O)NCCCN(C)C)CC(=O)N(Cc3cc(C(F)(F)F)cc(C(F)(F)F)c3)[C@@H]2c2ccc(CO)cc2)cc1 | -0.16 | -0.594 | -0.159 | -0.145 | -1.28 | 0.494 | -0.624 | 0.318 (inactive) | -0.482 | -0.0645 |
| O=C(NCCO)C1=C[C@H](Oc2ccccc2I)[C@@H](O)[C@H](N(Cc2ccco2)C(=O)Cc2ccccc2)C1 | 0.0391 | 0.208 | -0.112 | 0.236 | 0.299 | -0.352 | -0.473 | 0.157 (inactive) | -0.0165 | 0.12 |
